Consider 20 molecules from PubChem BioAssay AID1825 (The Scripps Research Institute Molecular Screening Center, 2009).

Each structure is given as a SMILES string. About 2,300 (0.79%) of roughly 290,000 compounds were called active. Rule as the data show it: active = inhibition above about 22%; inactive = the rest. This excerpt belongs to a sample that is enriched for actives.

A short description of this assay: IEC-6 cell viability reduction – luminescence, cytotoxicity control for KLF5 inhibitor project, primary screen (AID 1825).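 Also: 0% = plate median of test compound wells and 100% = cytotoxic reference compound wells.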 To be noted: IEC-6 cytotoxicity, at 5 µM, stronger effect = higher value.
`CC1=CC(=Cc2sc3ccccc3[n+]2C)C=C(C)O1`: the inhibition is 25.9% (active).
`O=c1c2ccccc2nc(/C=C/c2ccco2)n1-c1ccccc1O`: the inhibition is -4.9% (inactive).
Turning to `CN(C)CC1Oc2ccccc2OC1(O)c1ccccc1` (stereo not given), the inhibition was 10.6% (inactive).
Regarding `COc1cc2nc(N3CCN(C(=O)[C@@H]4CCCO4)CC3)nc(N)c2cc1OC`, the inhibition is -0.7% (inactive).
To `CCc1nc2ccccc2c(=O)n1-c1cccc(OC)c1` belongs -0.6% (inactive); to `COc1cc(-n2c(=S)[nH]c3ccc(C)cc3c2=O)c(Cl)cc1Cl`, 27.3% (active); to `CC(=O)Nc1ccc(C(=O)C(Cc2ccccc2)N(C)C)cc1` (stereo not given), -0.8% (inactive).
In the case of `CCCCCCCCCCCCn1ccc(=N)cc1`, the inhibition is 78.8% (active).
Regarding `Cc1cc2ccccn2c1C(C[N+](=O)[O-])c1c(F)cccc1Cl` (stereo not given), the inhibition is 47.4% (active).
As for `COc1cc(Cn2c(N)c(C(=O)NCc3ccco3)c3nc4ccccc4nc32)cc(OC)c1OC`, the inhibition was 7.4% (inactive).
For the molecule `CCOP(=S)(OCC)C(O)CCCCCn1c(=O)c(F)cn(C2CCCO2)c1=O` (stereo not given), the inhibition was -1.2% (inactive).
For the molecule `COc1ccc(-c2nn(CCC#N)cc2C(=O)O)cc1`, the inhibition is -8.6% (inactive).
On to `COc1cccc(N2C(=O)NC(=O)/C(=C\c3ccc([N+](=O)[O-])s3)C2=O)c1`, for which the inhibition is -9.9% (inactive).
To `Cc1nc2ccccc2c(=O)n1-c1ccc(Cl)cc1Cl` belongs -4.8% (inactive); to `COc1ccc(N2C(=O)/C(=C/c3ccco3)C(=O)NC2=S)cc1`, -11.8% (inactive).
On to `CC(=O)c1c(C)n(C(C)C)c2ccc(O)cc12`, for which the inhibition was 3.8% (inactive).
To `CCOc1cccc(=NC2CCCCC2)c2c(C)[nH]c(C)c12` belongs -11.4% (inactive); to `CN(c1ccccc1)c1ccc([N+](=O)[O-])c2nonc12`, 13.2% (inactive).
As to `COc1ccc(-c2nn(CCC#N)cc2C(=O)Nc2ccc(C(C)=O)cc2)cc1`, the inhibition is -1.6% (inactive).
On to `COc1ccc(C(=O)CC2C(=O)N(C)C(=O)N(C)C2=O)cc1`, for which the inhibition is 2% (inactive).
